Laboratory results from ChEMBL document CHEMBL4513216, “Probing the Open Global Health Chemical Diversity Library for Multistage-Active Starting Points for Next-Generation Antimalarials” (ACS Infect Dis, 2020).
Hit rate of the full screen: of about 68,000 compounds, about 2,700 (4%) showed an effect of 50% or more. The sample holds strong results, similar compounds and a random draw of the others, so the mix is not that of the screen.

System: Plasmodium berghei
Test: Screen against P. berghei liver stage (PbLuc), transformed with Luciferase, at 2uM
Assay type: functional, HepG2
Details: tested at 2 uM

| SMILES | INHIBITION |
| --- | --- |
| O=C(Cn1cc(C(=O)O)cn1)Nc1c(Cl)cccc1Cl | 6.26% |
| O=C([C@@H]1CCO[C@@H]2CCN(CC3CC3)C[C@H]21)N1CCCC1 | -16.33% |
| Cc1nc(C(C)C)sc1C(=O)N(C)Cc1cnn(C)c1 | -35.11% |
| COCc1nnc(C(=O)N2CCC(N3CCCCC3)CC2)o1 | 57.89% |
| O=C(c1ccc(F)c(Cl)c1)N1C[C@H]2CC[C@@H](C1)N(Cc1ccccc1)C2 | -38.33% |
| COc1cccc(CN2C[C@@H]3COC[C@]3(COCc3ccccn3)C2)c1 | 17.35% |
| O=C(C[C@@H]1COC[C@H]2CN(Cc3ccc(F)cc3)C[C@@H]12)N1CCOCC1 | 20.74% |
| COCC1CN(C(=O)Cc2cccc(F)c2)Cc2ccnn2C1 (centres undefined) | 13.52% |
| CCc1nc(CNc2nc3c(s2)c(C)nn3C)cs1 | 51.4% |
| Cc1cc(C)nc(N2CCCC(c3cccc(-n4ccnc4)n3)C2)n1 (centres undefined) | -2.89% |
| CCCn1cnc2c1CN(S(=O)(=O)c1ccc(F)cc1)[C@H](C(=O)OC)C2 | 46.32% |
| CN(C)c1ccc(C(=O)N2CCCN(Cc3cscn3)CC2)nn1 | -11.33% |
| Cn1c(CC2CCS(=O)(=O)C2)nnc1SCCOc1ccccc1F (centres undefined) | 7.08% |
| CCN1CCC2(CCC1=O)CN(c1ccnc(SC)n1)CCN2C (centres undefined) | -1.27% |
| CC(Cn1cncn1)NC(=O)Nc1ccc(COC2CCCC2)cc1 (centres undefined) | 1.01% |
| CN1CCN(C(=O)NCCc2ccc(F)cc2)[C@H]2CS(=O)(=O)C[C@H]21 | 50.59% |
| COc1ccc(C[C@H]2CN(C(=O)c3ccncc3)CC[C@@H]2OC)cc1 | -9.66% |
| CC(C#N)NS(=O)(=O)c1ccc2c(c1)N(C)CCC2 (centres undefined) | -95.81% |
| Cc1cc(C)c2c(OCC(=O)N(C)CC(=O)NC(C)C)nn(C)c2n1 | 44.95% |
| CSc1nccc(NCc2cc3n(n2)CCCN(C(=O)C2CCC2)C3)n1 | -36.65% |
| CNC(=O)c1cccc(CNC(C)c2cc(C)ccc2OC(F)F)c1 (centres undefined) | 25.55% |
| CCS(=O)(=O)N1CCC2(CN(c3cc(OC)ncn3)C2)C1 | 35.37% |
| O=C1Nc2ccccc2CC12CCCN2Cc1ccc(C(F)(F)F)cc1 (centres undefined) | -27.83% |

| SMILES | INHIBITION |
| --- | --- |
| Cc1cnc(CN2CCCC2c2noc(C(C)C)n2)cn1 (centres undefined) | 13.86% |
| Cn1cnc2c1CCN(CCCOc1ccc(S(C)(=O)=O)cc1)C2 | 72.05% |
| CC(CNC(=O)N1CCN(c2cnccn2)CC1)Cc1cccs1 (centres undefined) | 17.75% |
| c1cncc(CN2CCCn3nnc(COCC4CC4)c3C2)c1 | 34.37% |
| CCc1nc(CN2CCCN(C(=O)c3ccco3)CC2)cs1 | 70.27% |
| CNc1[nH]nc(N)c1NC(=O)c1ccccc1 | -11.22% |
| Cc1n[nH]c2c1C(c1cnn(C)c1)SCC(=O)N2 (centres undefined) | 73.96% |
| CC(C)NC(=O)CC(C)NCc1cc(Cl)ccc1F (centres undefined) | 52.51% |
| NC(=O)c1cccc2nc([C@H]3CCN(Cc4ccccc4F)C3)[nH]c12 | 18.87% |
| CC(C)NC(=O)c1nnn(-c2ccccc2)c1C1CC1 | 2.31% |
| COCC1CN(CC2CC2)Cc2ncn(CC3CC3)c21 (centres undefined) | -21.31% |
| O=C(Cc1cccs1)N1CC[C@H]2[C@H]1CCN2Cc1cccnc1 | 7.33% |
| Clc1cnccc1N1CCCC2(CCCOC2)C1 (centres undefined) | 48.73% |
| Cn1cc(CN2CCO[C@H]3CN(Cc4ccsc4)C[C@H]32)cn1 | 1.88% |
| CC1=Nc2c(c(=O)[nH]n2C(C)C)C(c2ccccc2)S1 (centres undefined) | 18.37% |
| O=S(=O)(NC1CCCN(c2ncccn2)C1)N1CCCCCC1 (centres undefined) | -56.93% |
| O=C(CC1CC1)N(Cc1cccnc1)CC1CCN(C2CCCC2)CC1 | -53.72% |
| NC(=O)c1cnn2c1NCC(CNCC1(c3ccccc3)CCCC1)C2 (centres undefined) | -181.66% |
| COCCCNC(=O)CN(C)C(C)c1nc(C)no1 (centres undefined) | 35.5% |
| CN1CCCC(c2nc3c([nH]2)CC(C)(C)CNC3=O)C1 (centres undefined) | -3.25% |
| OCc1c(Cl)ncn1-c1ccc(F)cc1 | 22.43% |
| CCN(Cc1c(F)cccc1F)Cn1nc(C)c2c(C)onc2c1=O | 62.13% |
| Cc1c(NC(=O)CN2CCN(C3CCCC3)C(=O)C2)cnn1C | 17.24% |

| SMILES | INHIBITION |
| --- | --- |
| O=C(Nc1ccc2c(ccn2CCN2CCOCC2)c1)c1ccccn1 | 13.72% |
| CN(Cc1cccc(F)c1)C(=O)CN1CCCC(Cn2cncn2)C1 (centres undefined) | 53.1% |
| Cc1cc(NC(=O)N2CCOC(C(N)=O)C2)ccc1Br (centres undefined) | 29.89% |
| COc1ccc(-c2csc3c2c(N)nc(=O)n3CC(N)=O)cc1 | 23.16% |
| CCc1nccn1C1CCCN(C(=O)c2ccc3c(c2)nnn3C)C1 (centres undefined) | 58.05% |
| CCOCC1CN(Cc2ccco2)Cc2nccn2C1 (centres undefined) | -7.76% |
| NC(=O)C1CCN(C(=O)NCc2ccccc2Cn2cncn2)CC1 | 64.07% |
| O=c1c(NCc2ccccn2)c(NCC(O)CN2CCOCC2)c1=O (centres undefined) | 15.02% |
| Cc1nnc(SCC(=O)c2cc3c(cc2Cl)NC(=O)C3)o1 | 54.73% |
| Cc1cccc(C(C(=O)N(C)Cc2ccon2)N(C)C)c1 (centres undefined) | -2.69% |
| CCn1ccnc1CN(C)CC1CCCN1c1cccnn1 (centres undefined) | 55.52% |
| COc1ccc(-c2cc(CN)nc3ccnn23)cc1 | -11.81% |
| CCOCCC(=O)N1CCCCC1CCn1cccn1 (centres undefined) | 30.25% |
| Cc1cccc(OCCNC(=O)CN2CCc3cncnc3C2)c1 | 51.94% |
| CCN(Cc1cccc(C)c1)Cn1nc(C)c2c(C)onc2c1=O | -1.02% |
| COc1cc(N2C[C@@H]3COC[C@@H](Cc4nnc(C)o4)[C@@H]3C2)ncn1 | 21.27% |
| CS(=O)(=O)c1cncnc1C1CCCN(C(=O)Nc2ccc(F)cc2)C1 (centres undefined) | -0.7% |
| Nc1nnc(SCC(=O)c2cc3c(cc2Cl)NC(=O)C3)s1 | 9.42% |
| Cc1noc(C)c1CNc1ccc2nc(C3CC3)sc2c1 | 25.21% |
| CCCS(=O)(=O)N1CCC2(CC1)CC(=O)N(Cc1cc(F)cc(F)c1)C2 | 8.76% |
| O=C(Cn1cnc(-c2cccs2)cc1=O)Nc1cccnc1 | -8.7% |
| COCCC(=O)N1CCc2c(CNc3ncccn3)cncc2C1 | 17.77% |
| O=C(N[C@]12CC1CN(C(=O)c1ccco1)C2)c1ccco1 (some centres undefined) | -50.87% |
